# Laboratory results from the supplement of paper PMC12282887.
# ± gives the standard deviation of the averaged measurements.
# Columns and labels:
# Test in all cases: promoter activity interaction Z-score (Lux/OD deviation from empty-vector control); higher = stronger promoter induction by the compound
# [1] = test system: E. coli BW25113 acrABp lux reporter
# How it was run: (§1)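 E. coli BW25113, as wild type or one of three single-gene deletion strains, carried low-copy luxCDABE promoter reporters and grew in 40 µl LB Lennox in 384-well plates at 37°C, with OD600 and luminescence read every 30 min for 12 h. Each compound was run at four 1:2 dilutions in biological duplicates, integration spanned 0–8 h for wild type and 1–9 h for deletion strains, and wells under 10% of the median growth value were dropped. The score is the Z-transformed residual of growth-normalised luminescence fitted against a control.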
# [2] = test system: E. coli BW25113 micFp lux reporter
# How it was run: as §1
# [3] = test system: E. coli BW25113 ompFp lux reporter
# How it was run: as §1
# [4] = test system: E. coli BW25113 robp lux reporter
# How it was run: as §1
# [5] = test system: E. coli BW25113 soxSp lux reporter
# How it was run: as §1
# [6] = test system: E. coli BW25113 tolCp lux reporter
# How it was run: as §1
# [7] = 18.1 µg/ml, genetic background: wild type
# [8] = 18.1 µg/ml, genetic background: ΔmarA
# [9] = 18.1 µg/ml, genetic background: Δrob
# [10] = 18.1 µg/ml, genetic background: ΔsoxS
# [11] = 36.3 µg/ml, genetic background: wild type
# [12] = 36.3 µg/ml, genetic background: ΔmarA
# [13] = 36.3 µg/ml, genetic background: Δrob
# [14] = 36.3 µg/ml, genetic background: ΔsoxS
# [15] = 72.6 µg/ml, genetic background: wild type
# [16] = 72.6 µg/ml, genetic background: ΔmarA
# [17] = 72.6 µg/ml, genetic background: Δrob
# [18] = 72.6 µg/ml, genetic background: ΔsoxS
# [19] = 145.1 µg/ml, genetic background: wild type
# [20] = 145.1 µg/ml, genetic background: ΔmarA
# [21] = 145.1 µg/ml, genetic background: Δrob
# [22] = 145.1 µg/ml, genetic background: ΔsoxS
smiles,measurement,setting,value
Oc1cc(O)c2c(c1)O[C@@H](c1ccc(O)c(O)c1)[C@H](O)C2 [Catechin],promoter activity interaction Z-score,[1]; [7],0.118 ± 0.17
same,promoter activity interaction Z-score,[1]; [8],-0.352 ± 0.15
same,promoter activity interaction Z-score,[1]; [9],0.3299 ± 0.003
same,promoter activity interaction Z-score,[1]; [10],-0.306 ± 0.42
same,promoter activity interaction Z-score,[1]; [11],0.149 ± 0.084
same,promoter activity interaction Z-score,[1]; [12],-1.14 ± 0.28
same,promoter activity interaction Z-score,[1]; [13],0.394 ± 0.14
same,promoter activity interaction Z-score,[1]; [14],-0.191 ± 0.27
same,promoter activity interaction Z-score,[1]; [15],-0.243 ± 0.23
same,promoter activity interaction Z-score,[1]; [16],-0.35 ± 0.0073
same,promoter activity interaction Z-score,[1]; [17],0.0378 ± 0.18
same,promoter activity interaction Z-score,[1]; [18],-0.0752 ± 0.23
same,promoter activity interaction Z-score,[1]; [19],-0.205 ± 0.27
same,promoter activity interaction Z-score,[1]; [20],-0.135 ± 0.26
same,promoter activity interaction Z-score,[1]; [21],0.0277 ± 0.083
same,promoter activity interaction Z-score,[1]; [22],-0.364 ± 0.16
same,promoter activity interaction Z-score,[2]; [7],-0.45 ± 0.11
same,promoter activity interaction Z-score,[2]; [8],-0.0948 ± 0.022
same,promoter activity interaction Z-score,[2]; [9],-0.0243 ± 0.03
same,promoter activity interaction Z-score,[2]; [10],-0.43 ± 0.036
same,promoter activity interaction Z-score,[2]; [11],-0.372 ± 0.21
same,promoter activity interaction Z-score,[2]; [12],-0.115 ± 0.1
same,promoter activity interaction Z-score,[2]; [13],-0.0591 ± 0.057
same,promoter activity interaction Z-score,[2]; [14],-0.4729 ± 0.00069
same,promoter activity interaction Z-score,[2]; [15],-0.209 ± 0.095
same,promoter activity interaction Z-score,[2]; [16],-0.0545 ± 0.022
same,promoter activity interaction Z-score,[2]; [17],-0.0723 ± 0.19
same,promoter activity interaction Z-score,[2]; [18],-0.295 ± 0.12
same,promoter activity interaction Z-score,[2]; [19],-0.569 ± 0.15
same,promoter activity interaction Z-score,[2]; [20],-0.0791 ± 0.1
same,promoter activity interaction Z-score,[2]; [21],-0.0881 ± 0.0077
same,promoter activity interaction Z-score,[2]; [22],-0.263 ± 0.028
same,promoter activity interaction Z-score,[3]; [7],0.365 ± 0.41
same,promoter activity interaction Z-score,[3]; [8],-0.591 ± 0.23
same,promoter activity interaction Z-score,[3]; [9],-0.0407 ± 0.17
same,promoter activity interaction Z-score,[3]; [10],-0.757 ± 0.35
same,promoter activity interaction Z-score,[3]; [11],0.374 ± 0.65
same,promoter activity interaction Z-score,[3]; [12],-0.588 ± 0.15
same,promoter activity interaction Z-score,[3]; [13],0.0282 ± 0.096
same,promoter activity interaction Z-score,[3]; [14],-0.571 ± 0.38
same,promoter activity interaction Z-score,[3]; [15],0.326 ± 0.55
same,promoter activity interaction Z-score,[3]; [16],-0.202 ± 0.48
same,promoter activity interaction Z-score,[3]; [17],-0.391 ± 0.39
same,promoter activity interaction Z-score,[3]; [18],-0.391 ± 0.094
same,promoter activity interaction Z-score,[3]; [19],-0.0294 ± 0.93
same,promoter activity interaction Z-score,[3]; [20],-0.395 ± 0.18
same,promoter activity interaction Z-score,[3]; [21],0.079 ± 0.47
same,promoter activity interaction Z-score,[3]; [22],-0.14 ± 0.27
same,promoter activity interaction Z-score,[4]; [7],1.06 ± 0.79
same,promoter activity interaction Z-score,[4]; [8],-0.456 ± 0.041
same,promoter activity interaction Z-score,[4]; [9],0.533 ± 0.081
same,promoter activity interaction Z-score,[4]; [10],0.443 ± 0.12
same,promoter activity interaction Z-score,[4]; [11],0.0214 ± 0.94
same,promoter activity interaction Z-score,[4]; [12],-0.758 ± 0.23
same,promoter activity interaction Z-score,[4]; [13],0.0934 ± 0.32
same,promoter activity interaction Z-score,[4]; [14],0.783 ± 1.1
same,promoter activity interaction Z-score,[4]; [15],0.124 ± 0.48
same,promoter activity interaction Z-score,[4]; [16],-0.279 ± 0.31
same,promoter activity interaction Z-score,[4]; [17],-0.125 ± 0.14
same,promoter activity interaction Z-score,[4]; [18],-0.0104 ± 0.026
same,promoter activity interaction Z-score,[4]; [19],0.00344 ± 0.46
same,promoter activity interaction Z-score,[4]; [20],0.234 ± 0.22
same,promoter activity interaction Z-score,[4]; [21],-0.253 ± 0.025
same,promoter activity interaction Z-score,[4]; [22],0.154 ± 0.41
same,promoter activity interaction Z-score,[5]; [7],-0.0785 ± 0.09
same,promoter activity interaction Z-score,[5]; [8],0.187 ± 0.029
same,promoter activity interaction Z-score,[5]; [9],0.051 ± 0.17
same,promoter activity interaction Z-score,[5]; [10],-0.175 ± 0.061
same,promoter activity interaction Z-score,[5]; [11],-0.0143 ± 0.021
same,promoter activity interaction Z-score,[5]; [12],0.127 ± 0.097
same,promoter activity interaction Z-score,[5]; [13],0.055 ± 0.095
same,promoter activity interaction Z-score,[5]; [14],-0.0693 ± 0.098
same,promoter activity interaction Z-score,[5]; [15],-0.0515 ± 0.13
same,promoter activity interaction Z-score,[5]; [16],0.0702 ± 0.24
same,promoter activity interaction Z-score,[5]; [17],0.012 ± 0.11
same,promoter activity interaction Z-score,[5]; [18],-0.155 ± 0.42
same,promoter activity interaction Z-score,[5]; [19],-0.342 ± 0.028
same,promoter activity interaction Z-score,[5]; [20],-0.0381 ± 0.14
same,promoter activity interaction Z-score,[5]; [21],-0.122 ± 0.12
same,promoter activity interaction Z-score,[5]; [22],-0.346 ± 0.37
same,promoter activity interaction Z-score,[6]; [7],0.35 ± 1.1
same,promoter activity interaction Z-score,[6]; [8],0.209 ± 0.5
same,promoter activity interaction Z-score,[6]; [9],0.0748 ± 1.2
same,promoter activity interaction Z-score,[6]; [10],-0.253 ± 0.35
same,promoter activity interaction Z-score,[6]; [11],-0.149 ± 0.74
same,promoter activity interaction Z-score,[6]; [12],-0.0811 ± 0.12
same,promoter activity interaction Z-score,[6]; [13],0.0597 ± 0.79
same,promoter activity interaction Z-score,[6]; [14],-0.531 ± 0.23
same,promoter activity interaction Z-score,[6]; [15],-0.323 ± 0.58
same,promoter activity interaction Z-score,[6]; [16],0.371 ± 0.19
same,promoter activity interaction Z-score,[6]; [17],-0.107 ± 0.25
same,promoter activity interaction Z-score,[6]; [18],-0.249 ± 0.24
same,promoter activity interaction Z-score,[6]; [19],-0.897 ± 0.36
same,promoter activity interaction Z-score,[6]; [20],0.397 ± 0.58
same,promoter activity interaction Z-score,[6]; [21],0.104 ± 0.68
same,promoter activity interaction Z-score,[6]; [22],0.637 ± 0.9
